Screening data: PubChem BioAssay, National Center for Advancing Translational Sciences (NCATS)
TSG101-PTAP inh = blocks PTAP/TSG101 interaction to inhibit HIV-1 budding; Q99816; Fluorescence polarization, FITC-PTAP peptide / Tsg101 binding; Potency, µM (doses to about 115 µM), usual class: inhibitors; 340,000 tested, under 10 active; active means well fitted inhibition curve with a large enough effect in the main read-out, with a control signal flat, not every such curve was filed as active; inconclusive means small, poorly fitted or top-dose-only effect, or effect the other way, or a change in a side signal; inactive means no such curve, though single readings can be large or run the other way
Target sequence (Q99816 whole entry, looked up): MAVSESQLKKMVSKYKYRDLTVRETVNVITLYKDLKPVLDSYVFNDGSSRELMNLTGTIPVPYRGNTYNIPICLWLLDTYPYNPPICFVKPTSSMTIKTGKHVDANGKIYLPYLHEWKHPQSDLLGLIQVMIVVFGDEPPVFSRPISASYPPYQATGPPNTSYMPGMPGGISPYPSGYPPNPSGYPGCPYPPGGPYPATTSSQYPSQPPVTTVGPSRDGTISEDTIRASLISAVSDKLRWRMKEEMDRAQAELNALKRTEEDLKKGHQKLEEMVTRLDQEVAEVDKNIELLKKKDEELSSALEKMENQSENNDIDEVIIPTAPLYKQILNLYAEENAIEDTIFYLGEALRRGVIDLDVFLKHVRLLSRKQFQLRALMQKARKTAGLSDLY
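Tsg101 binding domain (10 uM final) was mixed with compound and a FITC-labeled PTAP peptide (50 nM final) in HEPES pH 7.5 buffer with NaCl, Tween 20, EDTA and TCEP; fluorescence polarization was read after 20 min at r.t.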
KB-V1 cytotox = kills drug-selected multidrug resistant KB-V1 cells; KB-V1 MDR cells viability, CellTiter-Glo, 72 h; Potency, µM (series often up to 46.1 µM), usual class: cytotoxic; actives 3.4% (n = 400,000); further: nearly all actives have a fitted effect of over 60% in size
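Readout: CellTiter-Glo luminescence, 10 min after addition. Cells: KB-V1 MDR subline, 72 h at 37 degrees C with compound. Analysis: corrected, normalized data fitted to concentration-effect curves.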
RGS4 inh = inhibitors of human regulator of G protein signaling 4; Transcreener GDP fluorescence polarization, RGS4-accelerated GTP hydrolysis; Potency, µM (titrated, usually from 114 µM), usual class: inhibitors; actives 0.039% (n = 390,000); further: nearly all actives have a fitted effect of over 75% in size
Target sequence (P49798 whole entry, looked up): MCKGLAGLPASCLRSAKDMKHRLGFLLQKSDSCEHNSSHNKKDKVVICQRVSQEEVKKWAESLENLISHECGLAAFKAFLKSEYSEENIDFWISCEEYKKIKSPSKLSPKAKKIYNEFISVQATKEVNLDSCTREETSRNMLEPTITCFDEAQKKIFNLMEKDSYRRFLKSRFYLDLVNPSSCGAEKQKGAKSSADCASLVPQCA
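MLSMR compounds (23 nl, pin-transferred) preincubated 10 min at room temperature with a 500nM (2x) first reagent, then RGS4 at 900nM (2x) plus Transcreener GDP mix added; fluorescence polarization (620/688 nm) read before and after 90 min at 30 °C.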
SW480 rereplic = induces DNA re-replication in SW480 colon adenocarcinoma cells | SW480 DNA re-replication, Hoechst DNA content imaging, 48 h | Potency, µM (top dose mostly 46.1 µM), most hits filed as activators | actives 1.8% (n = 340,000); further: nearly all actives have a fitted effect of over 55% in size
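SW480 cells exposed to compounds for 48 hr at 37 C, 5% CO2, then Hoechst-stained 40 min. Nuclear DNA content imaged by fluorescence scanning (405 nm excitation, 500-530 nm emission); re-replication scored as increased high-intensity nuclei.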
MCF10A rerep = inducers of DNA re-replication in MCF 10A breast cells. MCF 10A DNA re-replication, Hoechst nuclear intensity, 48 h. Potency, µM (titrated, usually from 46.1 µM), hits mostly activators. actives 2.9% (n = 350,000). AID 624296; further: nearly all actives have a fitted effect of over 50% in size
KB-3-1 cytotox = KB-3-1 parental cell cytotoxicity | Potency, µM (doses to about 46.1 µM), hits mostly cytotoxic | KB-3-1 viability, CellTiter-Glo ATP luminescence, 72 h | actives 1.4% (n = 400,000); further: nearly all actives have a fitted effect of over 60% in size
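KB-3-1 parental drug-naive adenocarcinoma cells in DMEM/10% FBS, incubated 72 h at 37 C with pin-transferred compounds across a concentration series. Viability by CellTiter-Glo luminescence; concentration-response curves fitted after normalization.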
Numbers stand for hits; 0 = inactive; ? = inconclusive; - = not tested or not shown; ! = a repeat was not active; [ ] = dose if it differs, or a comment. The list is not random: actives were taken first. Their share in the collection is about 6.6%. Unless noted, the call rests on the fitted dose curve; in most records, active means well fitted curve in the direction sought with a large enough effect; inconclusive means small, poorly fitted or top-dose-only effect, or another doubt; inactive means no such curve, though single readings can be large; an effect the other way counts as inactive or inconclusive.

SMILES	TSG101-PTAP inh	KB-V1 cytotox	RGS4 inh	SW480 rereplic	MCF10A rerep	KB-3-1 cytotox
CCCCCCCCCCCCC/C=C\[C@@H](O)[C@H](CO)NC(C)=O	-	-	0	-	-	-
C1=Cc2ccccc2/C1=C/c1ccc2c(c1)OCO2	-	0	-	-	-	0
Oc1cc(O)cc(/C=C/c2ccc(O)c(O)c2)c1	0	0	21.2µM!	0	0	0
Cn1nc(SCc2ccccc2)c(=O)n(C(c2ccccc2)c2ccccc2)c1=O	0	21µM	0	0	0	?
C=CCn1c(SCc2ccc(Cl)cc2)nc2c1c(=O)[nH]c(=O)n2C	0	16.4µM	0	0	0	0
CN(CC(=O)Nc1ccc(Cl)cc1)C(=O)c1cccc(S(=O)(=O)N2CCN(Cc3ccccc3)CC2)c1	0	?	0	0	?	16µM
S=C(Nc1ccc(Br)cc1Cl)N1CCCC1	0	-	0	0	0	-
O=C(c1ccco1)N1CCN(C(=O)c2cnn3c2NC(c2cccs2)CC3C(F)(F)F)CC1 (configuration not stated)	0	0	0	0	0	?
CCN1C(=O)/C(=C2/Sc3ccc(OC)cc3N2C)SC1=Nc1ccc(OC)cc1	0	0	0	0	0	0
Cc1[nH]c2ccccc2c1SCC(=O)N1CCCCCC1	0	0	0	0	?	0
Cc1cc(C)nc(NC(=S)NC(=O)c2ccccc2F)n1	0	0	0	0	0	0
COc1ccc(NCc2nnc(SCC(=O)Nc3nc(-c4ccccc4)cs3)n2-c2ccccc2)cc1	0	0	0	?	10.3µM	13µM
O=c1[nH]c2cc3c(cc2cc1CN(Cc1ccccc1)Cc1nnnn1Cc1ccco1)OCCO3	0	23.1µM	?	?	0	0
COc1cc(C2C=C(C(=O)O)Nc3ncnn32)ccc1O (configuration not stated)	-	?	0	-	-	0
Cc1ccc(NC(=O)c2ccccc2)cc1	0	0	0	0	0	0
Cc1ccc(-n2nnnc2CNC(=O)c2ccc([N+](=O)[O-])o2)cc1C	0	0	0	13µM	?	15µM
O=C(CCCOc1ccccc1)Nc1cccc(S(=O)(=O)N2CCCCC2)c1	0	0	0	0	0	0
Cc1csc2nc(-c3ccc(NS(=O)(=O)c4cc(F)ccc4F)cc3)cn12	-	?	0	-	-	0
CN(CCC#N)C(=O)COC(=O)c1ccccc1C(=O)c1ccc(Cl)c([N+](=O)[O-])c1	0	0	0	0	9.2µM	?
CCOc1ccc(NC(=O)C2CCN(S(=O)(=O)c3c(C)noc3/C=C/c3cccs3)CC2)cc1	-	-	0	-	-	-
COc1ccc(CN2C(=O)COc3ccccc32)cc1	0	0	0	0	0	0
CCOC(=O)c1c(-c2ccccc2)csc1NC(=O)CSc1nnc(C)s1	0	?	0	0	?	?
COc1ccc(NC(=O)CSc2nc(-c3cccs3)cc(C(F)(F)F)n2)cc1OC	-	?	0	-	-	9.2µM
Cc1cccn2c(=O)c3cc(C#N)c(=O)n(-c4nnc(SCc5ccccc5F)s4)c3nc12	-	0	0	-	-	0
O=C(CSc1nc(-c2cccs2)nc2cc(=O)[nH]n12)Nc1cccc(C(F)(F)F)c1	-	0	?	-	-	0
SMILES	TSG101-PTAP inh	KB-V1 cytotox	RGS4 inh	SW480 rereplic	MCF10A rerep	KB-3-1 cytotox
O=S(=O)(c1ccc2oc3ccccc3c2c1)N1CCOCC1	0	16µM	0	0	0	0
CCCn1c2ccccc2c2cnn(CC(=O)NCCc3cc(OC)ccc3OC)c(=O)c21	-	0	0	-	-	0
CC[N+](C)(C)CC/C=C1/c2ccccc2Sc2ccc(Cl)cc21	0	0	0	0	0	0
CCCC[n+]1ccn(-c2nc3ccccc3nc2[N-]S(=O)(=O)c2cccs2)c1	0	0	0	16.4µM	?	0
O=C(O)/C=C\C(=O)Nc1ccccc1C#Cc1ccc(Br)cc1	0	0	0	?	18.4µM	?
Cc1cc(C)c2nc(Cl)c(C3NC(=O)c4ccccc4N3)cc2c1 (configuration not stated)	0	0	0	0	?	0
CN(C)CCNC(=O)c1ccc2nc(Cc3ccccc3)oc2c1	-	0	0	-	-	0
Cc1ccc2[nH]c(C(=O)NN=C3CCCCC3)c(-c3ccccc3)c2c1	0	?	0	?	16µM	0
Cc1ccnc(NC(=O)c2ccc([N+](=O)[O-])o2)c1	0	0	0	5.8µM	4.1µM	?
Cc1ccccc1S(=O)(=O)Cc1ccc(C(=O)N2CCN(c3cccc(Cl)c3)CC2)o1	-	4.6µM	0	-	-	4.1µM
CC(C)(CNC(=O)c1cc(-c2ccc(Cl)s2)nc2ccccc12)N1CCOCC1	0	0	0	23µM	?	0
Cc1cccc(NC(=S)N(Cc2cccs2)Cc2cc3cc(C)cc(C)c3[nH]c2=O)c1	0	21µM	0	0	0	?
CCCSc1oc(-c2cccs2)nc1S(=O)(=O)c1ccc(Cl)cc1	-	0	0	-	-	0
NC(=O)c1ccccc1NC(=O)c1ccccc1Cl	0	0	0	0	0	0
CC(=O)[C@]1(O)Cc2c(O)c3c(c(O)c2[C@@H](O[C@H]2C[C@H](N)[C@H](O)[C@H](C)O2)C1)C(=O)c1c(O)cccc1C3=O	-	-	-	0	0	-
O=C(Nc1ccccc1N1CCCC1)c1ccc([N+](=O)[O-])o1	0	?	0	5.17µM	23.1µM	23.1µM
COc1ccc(SCC(CC(C)C)N2CCN(CCc3ccccc3)CCC2=O)cc1 (configuration not stated)	-	-	0	-	-	-
Cc1cccc(N=C2NC(=O)CS2)c1	0	?	0	0	0	0
CN(C)c1ccc(CC2CCc3ccccc32)cc1 (configuration not stated)	-	0	-	-	-	0
COc1cc(C2CC(=O)N(Cc3ccc(F)cc3)c3ccccc3S2)cc(OC)c1OC (configuration not stated)	-	12µM	0	-	-	?
CC(/C=N/NC(=O)CSc1nc2ccccc2n1C)=C\c1ccco1	0	?	?	?	21µM	0
COc1ccc(Cn2ccc3nc(C)c(C(=O)N4CCN(c5ccccc5F)CC4)cc3c2=O)cc1	-	0	0	-	-	0
NC(=O)c1c(NC(=O)c2ccc([N+](=O)[O-])o2)sc2c1CCCC2	0	?	0	1.5µM	2.6µM	16µM
